Only some compounds are listed: those with a hit (about 2.4% of all), similar ones and a draw of the others.
CRFR2-BP ag – agonists of CRF-BP/CRF-R2 complex, primary screen, cell-based, HEK293, calcium dye fluorescence, uHTS | CRF-binding protein / CRF receptor 2 complex (human) | calcium dye fluorescence (FLIPR); percent of saturating CRF peptide response | activation, % at 13.2 µM | actives 0.46% (n = 350,000);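 active = activation of at least 50%, plus an integration ratio under a set limit after plate pattern correction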;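 also: plate controls were neutral control wells without compound for no effect and CRF at EC100 for full effect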
CRFBP-R2 block – antagonists of CRF-BP/CRF-R2 complex, primary screen, cell-based, HEK293, calcium dye fluorescence, uHTS. inhibition, % at 11.8 µM. AID 588475, 2011. actives 0.59% (n = 350,000). CRF-induced calcium fluorescence;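 active = inhibition of the ligand-induced calcium signal above about 50% at the single tested concentration, limit read from the data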
ANO1 block – TMEM16A chloride channel inhibitors, primary screen, cell-based, HTS | actives 1.2% (n = 310,000) | Anoctamin-1 (Mus musculus), Q8BHY3 | AID 588511, 2011 | normalized B-score (activity score, 25-100; higher = stronger inhibition) at 10 µM | HEK293 TMEM16A/YFP iodide influx fluorescence, ionomycin;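 active = ratio plate-corrected score three or more library SD toward inhibition, starting fluorescence score within five deviations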;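 also: score derived from kinetic fluorescence span divided by baseline fluorescence per well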
TMEM16A act – TMEM16A chloride channel activators or potentiators, primary screen, cell-based, HTS | Anoctamin-1 (Mus musculus), Q8BHY3 | HEK293 TMEM16A/YFP-H148Q/I152L, iodide quench fluorescence; hits give low values | B-score at 10 µM | actives 0.3% (n = 340,000);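 active = fluorescence-ratio B-score plate-corrected deviation score at least 3 library SD below zero, with starting fluorescence score within 5 deviations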;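 also: channel opened by trigger with iodide after compound preincubation; score built on the fluorescence ratio of max minus min over baseline; more negative score means more quench and so TMEM16A activation or potentiation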
RTF Ca sens inh – cardiac RTF calcium sensitivity inhibitors, primary screen, biochemical, IANBD-TnC fluorescence, EC70 calcium; IANBD-labeled cardiac RTF, Ca2+ fluorescence; actives 0.12% (n = 340,000); inhibition, % at 7.15 µM;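 active = inhibition above the mean inhibition of all tested compounds plus 3 SD, cut at about 17% in these data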;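 also: assay run at fixed EC70 calcium of 1.6 mM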
RTF Ca sens act – cardiac RTF calcium sensitivity activators, primary screen, biochemical, IANBD-TnC fluorescence, EC20 calcium | Troponin I, cardiac muscle (Homo sapiens) + Troponin T, cardiac muscle (Homo sapiens) + … | IANBD-labeled TnC RTF fluorescence at EC20 calcium; 0% EC20 calcium, 100% full calcium | activation, % at 7.2 µM | actives 0.24% (n = 340,000);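 active = activation above the mean over all tested compounds plus 3 SD, cut at about 30% in these data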;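 also: rise in fluorescence read as greater calcium sensitivity of cardiac thin filaments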
TMEM16A reconf – TMEM16A chloride channel inhibitors, confirmation, cell-based, re-confirmation. AID 652189, 2013. actives 39% (n = 2,300). shares compounds with ANO1 block. HEK293 TMEM16A/YFP-H148Q, iodide quench fluorescence; ionomycin added to raise cell calcium. inhibition, % at 10 µM;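 active = mean duplicate percent inhibition, scaled so buffer wells are 0 and the reference blocker 100, over three buffer SD above buffer mean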
TMEM16A Ca cntr – calcium mobilization in TMEM16A/YFP HEK293 cells, confirmation, counter-screen for TMEM16A inhibitor project | actives 2% (n = 2,300) | Fluo4 calcium mobilization | calcium response (% of ionomycin), % at 10 µM | AID 652231, 2013 | shares compounds with ANO1 block;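 active = duplicate-averaged calcium signal over 20% of the ionomycin maximum, relative to buffer baseline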;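 also: each well's signal is peak minus trough fluorescence divided by its pre-addition baseline; 0% = buffer wells and 100% = ionomycin wells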
YFP-HEK293 quench – iodide YFP quench changes in parental YFP-HEK293, counter-screen for TMEM16A inhibitor project, cell-based; shares compounds with ANO1 block; 2,300 tested, under 10 active; YFP ratio F(max-min)/F0 at 10 µM; ionomycin; AID 652233, 2013;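 active = yellow fluorescent protein signal ratio exceeding the buffer control mean by over 5 SD of those controls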;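 also: ratio is mean of duplicate wells from kinetic YFP trace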
ClC-1 rat inh – ClC-1 chloride channel inhibition, selectivity assay for TMEM16A inhibitor project, cell-based, voltage-dependent ClC-1. shares compounds with ANO1 block. CHO ClC-1-YFP, iodide influx fluorescence quench; iodide control reads 0, buffer control 100. ratio percent, % at 10 µM. 2,300 tested, under 10 active. AID 652236, 2013;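 active = duplicate-mean ratio percent above the mean of iodide-only control wells, which defines zero, plus 5 of their SD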;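 also: higher percent means stronger block of ClC-1 iodide influx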
The depositor's hits bear a star; i = inactive; / = no result shown.

SMILES	CRFR2-BP ag	CRFBP-R2 block	ANO1 block	TMEM16A act	RTF Ca sens inh	RTF Ca sens act	TMEM16A reconf	TMEM16A Ca cntr	YFP-HEK293 quench	ClC-1 rat inh
CCOCCCNc1nc2c(C)cccn2c(=O)c1/C=C1\SC(=S)N(CC(C)C)C1=O	170*	-358	i	i	5	3	i	i	-0.086	44
COc1ccc(C(=O)Nc2ccc(S(=O)(=O)N3CCc4ccccc43)cc2)cc1	9	-24	100*	i	1	-5	34%*	i	-1.1	-10
O=C(Nc1ccccc1N1CCOCC1)c1ccccc1NS(=O)(=O)c1ccc(F)c(F)c1	33	15	100*	i	5	-9	31%*	i	-1	-9
CCN(CC)C(=O)CSc1nc2ccccc2c(=O)n1-c1cccc(OC)c1	0	6	i	i	0	-3	/	/	/	/
CCOC(=O)c1ccccc1NC(=O)CSc1nnc(COc2ccccc2C)n1C	-2	13	25*	i	-2	-2	i	i	-1.2	-8
Cn1c(CCN2CCCCC2)nc2cc(NS(=O)(=O)c3ccc(Cl)cc3)ccc21	-1	-11	i	i	1	-4	/	/	/	/
CC(C)Oc1ccc(C(=O)NCC(=O)N2CCN(S(=O)(=O)/C=C/c3ccccc3)CC2)cc1	-1	-3	/	i	-1	-3	/	/	/	/
C=CCNC(=O)c1oc2ccc(S(=O)(=O)N(CC)CC)cc2c1C	-4	32	25*	i	-2	1	i	i	-1	-6
Cc1ccc(N2C(=O)/C(=C\c3ccco3)SC2=S)cc1	1	-14	100*	i	3	-1	i	i	-1.1	-13
CCc1ccc(OCCNC(=O)c2ccccc2SCc2ccccc2)cc1	6	3	i	i	-5	2	/	/	/	/
Cc1cnc(NC(=O)c2cc(S(=O)(=O)N(C)C)ccc2N2CCCC2)s1	5	-19	/	/	/	/	/	/	/	/
CCOC(=O)c1[nH]c(C)c(C(=O)Nc2ccc3c(c2)OCCO3)c1C	-1	7	25*	i	-6	-5	i	i	-0.98	-2
Cc1ccc(S(=O)(=O)Nc2ccccc2C(=O)Nc2nc(-c3ccc(F)cc3)cs2)cc1	22	77*	25*	i	-4	-11	39%*	i	-1.2	-17
CCOC(=O)C(C)Sc1nc2c(c(-c3cccs3)c1C#N)CCC2 (configuration not stated)	0	17	i	i	-28	-7	i	i	-1.3	-7
c1ccc2sc(N3CCN(Cc4nnnn4CC4CCCO4)CC3)nc2c1 (configuration not stated)	8	1	i	i	-15	-1	/	/	/	/
